Screening results as filed in PubChem.
The entries come from a sample that favours hits as a whole.
STK33 kin inh = human STK33 kinase inhibition. 27,000 compounds, 0.44% hits. AID 2322. ADP-Glo luminescence, MBP substrate. inhibition, % at 12.5 µM; in the data active means inhibition above about 20%
Target sequence (Q9BYT3 whole entry, looked up): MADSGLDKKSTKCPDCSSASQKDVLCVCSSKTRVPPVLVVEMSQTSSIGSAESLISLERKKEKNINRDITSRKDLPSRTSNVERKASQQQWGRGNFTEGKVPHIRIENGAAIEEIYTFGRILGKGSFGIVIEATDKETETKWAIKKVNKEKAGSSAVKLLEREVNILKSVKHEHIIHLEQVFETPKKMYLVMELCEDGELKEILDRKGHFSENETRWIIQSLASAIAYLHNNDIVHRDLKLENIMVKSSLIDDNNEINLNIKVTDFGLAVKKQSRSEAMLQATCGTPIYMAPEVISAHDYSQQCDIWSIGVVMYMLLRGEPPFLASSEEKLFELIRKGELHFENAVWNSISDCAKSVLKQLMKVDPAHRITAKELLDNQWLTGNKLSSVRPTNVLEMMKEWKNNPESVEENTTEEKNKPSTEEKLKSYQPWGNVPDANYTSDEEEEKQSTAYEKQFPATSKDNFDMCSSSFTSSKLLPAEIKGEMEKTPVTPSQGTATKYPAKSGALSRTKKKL
ID4 SMM = binds human ID4 protein on microarray. calls only. 31,000 compounds, 1.2% hits. small molecule microarray, Flag-ID4 binding, fluorescence F/B. P47928; call rule not given here;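 further: a binder raises fluorescence above local background on the spot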
* = called active by the depositor; i = inactive; · = no result given; + = active, no number.

SMILES	STK33 kin inh	ID4 SMM
O=C(Nc1sc2c(c1C(=O)NCc1cccnc1)CCCC2)c1ccco1	12	i
COc1ccc(-c2cc(=O)c3c(O)cc(O)cc3o2)cc1O	46*	·
Cc1nn(C)c(C)c1CNC(=O)c1cc(-c2ccccc2Cl)nc2c(C)cccc12	-4	i
C[C@@H]1CN([C@@H](C)CO)C(=O)CCCn2nncc2CO[C@H]1CN(C)S(C)(=O)=O	1	·
COc1ccc(NC(=S)NCCc2ccccc2OC)c(OC)c1	0	+
NC(=O)CSCC(=O)Nc1ccccc1F	0	i
C[C@H]1CN([C@@H](C)CO)C(=O)c2cc(C#CC3(O)CCCC3)cnc2O[C@@H]1CN(C)Cc1ccccc1	·	i
N#C/C(=C/c1ccc(O)c(O)c1)C(=O)OC/C=C/c1ccccc1	-1	i
CCCCc1c(-c2ccc(O)cc2)[nH]c2nccnc12	57*	i
C[C@H](CO)N1C[C@H](C)[C@@H](CN(C)C(=O)Nc2cc(F)ccc2F)Oc2cc(C#CC3CCCC3)ccc2S1(=O)=O	·	i
C[C@@H]1CN([C@H](C)CO)C(=O)Cc2cc(N(C)C)ccc2O[C@H]1CN(C)C(=O)Nc1ccccc1	3	i
C[C@@H]1CN([C@@H](C)CO)S(=O)(=O)c2ccc(C#Cc3cccnc3)cc2O[C@H]1CN(C)C(=O)Nc1ccc2c(c1)OCO2	·	i
COc1cc2oc(-c3ccc(O)cc3)cc(=O)c2c(O)c1OC	60*	i
OCCCn1c(-c2ccccc2)cn2c3ccccc3nc12	3	i
O=C(CSc1n[nH]c(-c2ccco2)n1)N1c2ccccc2Sc2ccccc21	-2	i
COc1cc(O)c2c(=O)cc(-c3ccccc3)oc2c1OC	23*	i
Cc1[nH]c(=S)[nH]c(=O)c1Cc1ccc(C(=O)O)o1	-2	+
COc1ccccc1OCC(=O)Nc1oc(-c2ccccc2)c(-c2ccccc2)c1C#N	-3	+
CNC[C@H]1Oc2ccc(NS(C)(=O)=O)cc2CC(=O)N([C@@H](C)CO)C[C@@H]1C	-1	+
CNC[C@@H]1Oc2ccc(NC(=O)Nc3ccc(F)cc3)cc2CC(=O)N([C@H](C)CO)C[C@H]1C	-2	·
CN(C)CCCCNC(=O)[C@@H]1C[C@@H]2C(=O)N[C@@H](CCCCN(C)C)C(=O)N2[C@@H]1c1ccc(O)cc1	1	·
O=C1O[C@H](c2ccccc2)[C@H](c2ccccc2)N2[C@H]1[C@@H](C(=O)N1CCCCCCC1)[C@]1(C(=O)Nc3ccc(C#CC4=CCCCC4)cc31)[C@H]2c1ccc(OCCO)cc1	22*	·
O=C(c1ccc(F)cc1)C1CCN(CCn2c(=O)[nH]c3ccccc3c2=O)CC1	4	+
C[C@@H]1CN([C@H](C)CO)C(=O)c2cc(NC(=O)c3ccncc3)ccc2O[C@@H](C)CCCCO[C@@H]1CN(C)C(=O)Nc1cccc2ccccc12	·	+
Cc1cc2c(cc1C)C(=O)C(c1ccccc1)=C(NCc1ccccc1)C2=O	·	i
SMILES	STK33 kin inh	ID4 SMM
O=C(c1cc2cc(Br)ccc2oc1=O)N1CCN(CCN2C(=O)c3cccc4cccc(c34)C2=O)CC1	8	i
Cc1noc(C)c1NC(=O)N(C)C[C@@H]1Oc2ccc(NC(=O)c3ccncc3)cc2CC(=O)N([C@H](C)CO)C[C@@H]1C	2	i
Cn1c(=O)c2[nH]c(NCCN3CCOCC3)nc2n(C)c1=O	3	+
O=C(CCN1C(=O)c2ccccc2C1=O)Nc1ccc(-c2nc3ccccc3[nH]2)cc1	7	i
O=c1cc(-c2ccc(O)c(O)c2)oc2c(C3O[C@H](CO)[C@H](O)[C@H](O)[C@H]3O)c(O)cc(O)c12 (stereo not given in full)	-1	i
CCCN(C)C[C@H]1Oc2cc(/C=C/c3ccccc3)ccc2S(=O)(=O)N([C@H](C)CO)C[C@@H]1C	·	i
Cc1ccc([N+](=O)[O-])cc1NC(=O)CN(Cc1ccccc1)S(C)(=O)=O	0	i
O=C1CC(c2ccc(O)cc2)Oc2cc(O)cc(O[C@@H]3O[C@H](CO)[C@@H](O)[C@H](O)[C@H]3O)c21 (stereo not given in full)	-8	·
Cc1ccc(NC(=O)C2CC(=O)n3cnnc3N2)cc1 (stereo not given)	1	i
COc1ccc(-c2ccc(CCC(=O)O)n2-c2ccc(C(=O)O)cc2)cc1	-7	i
O=C(CSc1nc(N2CCCCC2)nc(N2CCCCC2)n1)Nc1ccc([N+](=O)[O-])cc1	1	i
CC(C)NC(=O)Nc1ccc2c(c1)C(=O)N([C@H](C)CO)C[C@H](C)[C@H](CN(C)C(=O)CCC(F)(F)F)OCCCC[C@@H](C)O2	-2	·
C[C@H](CO)N1C[C@H](C)[C@H](CN(C)C(=O)Nc2ccccc2)Oc2ccc(NC(=O)CCCN(C)C)cc2C1=O	-1	i
Oc1cc(O)cc(/C=C/c2ccc(O)c(O)c2)c1	74*	·
CCOCCCNc1nc2c([nH]1)c(=O)n(C)c(=O)n2C	-3	i
C[C@@H]1CN([C@@H](C)CO)C(=O)c2cc(NC(=O)c3ccncc3)ccc2O[C@@H](C)CCCCO[C@H]1CN(C)C(=O)Cc1ccccc1	·	+
COc1cc(/C=C2\Oc3cc(O)cc(O)c3C2=O)cc(OC)c1O	88*	·
Cc1ccc2nsnc2c1S(=O)(=O)N1CCN(CCc2ccccc2)CC1	-1	i
C[C@@H]1CN([C@@H](C)CO)C(=O)c2cc(NC(=O)c3ccncc3)ccc2O[C@@H](C)CCCCO[C@H]1CN(C)C(=O)Nc1cccc2ccccc12	·	i
OC(COc1ccc(Cl)cc1)Cn1cnc(-c2ccccc2)c1 (stereo not given)	21*	i
O=C(Nc1ccc(F)cc1)C1CC(=O)n2cnnc2N1 (stereo not given)	0	+
COc1c(C2OCC(OC(C)=O)C(OC(C)=O)C2OC(C)=O)c(O)cc2oc(-c3ccc(OC4OC(CO)C(O)C(O)C4O)cc3)cc(=O)c12 (stereo not given)	-2	i
O=C(CS)NCCCCCCNC(=O)[C@H]1C[C@H]2C(=O)NCC(=O)N2[C@H]1c1cccc(OCCO)c1	-2	·
O=C(O)c1cn(C2CC2)c2cc(N3CCNCC3)c(F)cc2c1=O	-2	i
C[C@@H]1CN([C@@H](C)CO)C(=O)Cc2cc(NC(=O)NC3CCCCC3)ccc2O[C@H]1CN(C)C(=O)Nc1ccc(F)cc1	·	i
CC(C)NC(=O)N(C)C[C@H]1OCCCC[C@H](C)Oc2ccc(NC(=O)CCCN(C)C)cc2C(=O)N([C@H](C)CO)C[C@@H]1C	·	i
COc1c(O)cc2oc(-c3ccc(O)cc3)cc(=O)c2c1O	15	·
COc1ccc(NC(=O)Nc2ccc3c(c2)C(=O)N([C@H](C)CO)C[C@@H](C)[C@H](CN(C)S(=O)(=O)c2cccs2)O3)cc1	0	i
C[C@@H]1CN([C@H](C)CO)C(=O)Cc2cc(NS(=O)(=O)c3ccc(F)cc3)ccc2O[C@H]1CN(C)C(=O)Nc1ccc2c(c1)OCO2	0	·
